# Screening results as filed in PubChem.
# tim10-1 inh: inhibits growth of tim10-1 mutant yeast; S. cerevisiae tim10-1 ts strain growth, BacTiter-Glo, 24 h; inhibition, % at 20 µM; actives 2.2% (n = 330,000); AID 463190;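 active means inhibition of at least 40%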;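 further: mutant grown at 25 °C; 0% = DMSO wells with yeast and 100% = wells holding no yeast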
# tim23-1 inh: inhibits growth of tim23-1 mutant yeast; S. cerevisiae tim23-1 growth, BacTiter-Glo luminescence, 24 h; inhibition, % at 20 µM; actives 1.3% (n = 330,000);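 active means growth inhibition of the mutant yeast at or above 50%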;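 further: temperature-sensitive mutant grown at 25 °C; plate controls were DMSO-treated mutant yeast for no effect and medium wells lacking yeast for full effect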
# SKKanGAS inh: SKKanGAS growth inhibition. S. pyogenes SKKanGAS, kanamycin growth, BacTiter-Glo, 6 h. AID 1662. inhibition, % at 7.5 µM. actives 1.3% (n = 300,000);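 active means mean replicate score, as percent of positive control median, at least 50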;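 further: strain carries kanamycin resistance gene driven by streptokinase promoter and grows in 40 µg/ml kanamycin; loss of luminescence reflects streptokinase promoter inhibition or plain growth inhibition; 0% = median of DMSO wells and 100% = positive control at its reference dose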
# PfHsp90 yeast 2: reduces growth (ATP signal) of yeast expressing P. falciparum Hsp90. S. cerevisiae expressing PfHsp90, BacTiter-Glo ATP, 48 h; yeast lacking PDR1 and PDR3 efflux regulators. inhibition, % at 9.4 µM. actives 0.32% (n = 310,000);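 active means every replicate shows inhibition above about 80%, whatever the replicate mean, limit read from the data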;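 further: 0% = DMSO neutral controls and 100% = 20 µM radicicol positive controls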
# TIM10 inh: inhibits growth of TIM10 yeast strain; S. cerevisiae TIM10 strain growth, BacTiter-Glo luminescence, 24 h; inhibition, % at 10 µM; actives 1.4% (n = 330,000);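 active means inhibition of 40% or more at the single tested concentration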;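 further: wild-type TIM10 isogenic control strain grown at permissive 25 °C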
# tim10-1 conf: confirmation of tim10-1 mutant yeast growth inhibitors | shares compounds with tim10-1 inh | S. cerevisiae tim10-1 ts strain growth, BacTiter-Glo, 24 h | inhibition, % at 20 µM | actives 56% (n = 7,400) | AID 463213;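 active means inhibition of yeast growth at or above a set limit in either of two repeat tests at 20 µM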;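 further: tim10-1 mutant grown at permissive 25 °C to find synthetic lethal compounds; 0% = DMSO yeast wells and 100% = medium wells without yeast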
# TIM10 conf: TIM10 yeast growth inhibition, confirmed; shares compounds with TIM10 inh; S. cerevisiae tim10 strain growth, BacTiter-Glo luminescence, 24 h; inhibition, % at 10 µM; actives 63% (n = 4,600);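 active means inhibition of yeast growth at or above a set limit in either of two replicates at 10 µM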;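 further: this counterscreen used the strain with wild-type TIM10; 0% = yeast with DMSO and 100% = medium wells lacking yeast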
# tim23-1 confirm: tim23-1 yeast growth inhibition, confirmed; shares compounds with tim23-1 inh; S. cerevisiae tim23-1 growth, BacTiter-Glo luminescence, 24 h; inhibition, % at 20 µM; actives 83% (n = 4,400);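 active means inhibition above about 39% in either of two replicate wells at 20 µM, limit read from the data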;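 further: temperature-sensitive tim23-1 mutant grown at 25 °C; 0% = DMSO wells with yeast and 100% = medium wells without yeast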
# Starred values were filed as active, the others as inactive; x = not tested or not shown. Sampled rows, rich in hits. Any-hit rate of the full collection: about 4.4%.
SMILES,tim10-1 inh,tim23-1 inh,SKKanGAS inh,PfHsp90 yeast 2,TIM10 inh,tim10-1 conf,TIM10 conf,tim23-1 confirm
C[C@@H](NC(=O)c1[nH]cnc1C(=O)Nc1nccs1)c1ccccc1,-1,0,x,3,-6,x,x,x
CCOc1ccc(C(=O)C2CCN(C(=O)c3ccc([N+](=O)[O-])cc3)CC2)cc1,30,29,4,21,-8,x,x,x
O=C(c1cc(-c2ccc(O)cc2)on1)N1CCN(c2ccc(F)cc2)CC1,49*,52*,-2,-11,41*,26,41*,46*
CCN(CC)c1nc(OCCNC(=O)Nc2ccccc2)nc(N(CC)CC)n1,42*,62*,5,-9,27,35*,x,50*
O=C(N/N=C/c1cccnc1)c1cc(-c2ccc(Cl)cc2)nc2ccccc12,18,37,-1,17,16,x,x,x
O=C(N/N=C/c1cccc(Br)c1)c1ccc(Cn2cc(Br)cn2)o1,49*,76*,8,-6,68*,60*,81*,83*
CCCCNC(=O)N(O)C1N(/N=C/c2ccco2)C(=S)SC1(C)C (stereo unspecified),-8,2,x,-11,-7,x,x,x
S=C(NCc1cccs1)Nc1cccc(Cl)c1Cl,50*,56*,6,-20,41*,32*,5,56*
COc1ccc(NS(=O)(=O)N2CCCCC2)cc1,x,x,x,24,x,x,x,x
Cc1ccc(N2C(=O)C3C4C=CC(CC4)C3C2=O)c([N+](=O)[O-])c1 (stereo unspecified),15,20,3,1,12,x,x,x
CCCn1nnc(NC(=O)c2cccc(Cl)c2)n1,12,7,-2,-12,-4,x,x,x
CCCC12CN3CC(C)(CN(C1)C3c1cccs1)C2=O (stereo unspecified),-13,-4,4,x,-6,x,x,x
NNC(=O)c1[nH]c2ccc(Cl)cc2c1-c1ccccc1,51*,61*,4,16,19,52*,x,42*
CCN(C[C@H]1N[C@@](Cc2ccccc2)(C(=O)OC)[C@H]2C(=O)N(Cc3ccccc3)C(=O)[C@@H]12)C(=O)Nc1ccc(C(F)(F)F)cc1,76*,70*,x,4,72*,81*,69*,75*
C=CCN1CC(=O)N2C(c3ccccc3)c3[nH]c4ccccc4c3C[C@H]2C1=O (stereo partly specified),16,20,9,-10,1,x,x,x
Cc1cccc(NC(=O)Cc2coc3ccc4ccccc4c23)n1,46*,51*,-1,-59,31,36*,x,56*
COc1ccc(Cl)cc1C(=O)Nc1ccc(NC(=O)C(C)C)cc1,53*,53*,-6,2,41*,45*,36*,42*
Cc1cc(OCC(=O)NNC(=S)NC(=O)c2ccc(Br)o2)ccc1Cl,26,27,x,-14,22,x,x,x
O=C1OCCN1C(=O)[C@H]1[C@H](c2ccccc2)C(c2ccccc2)=NN1c1ccc(Br)cc1,26,42,x,0,12,x,x,x
CC(C)C[C@H](NC(=O)[C@H](Cc1ccccc1)n1c(=O)[nH]c2ccccc2c1=O)C(=O)N1CCC[C@@H]1C(=O)O,-6,1,3,3,6,x,x,x
Cc1ccc(S(=O)(=O)/N=C(\Sc2ccccc2)c2ccccc2)cc1,51*,52*,-2,20,29,33*,x,62*
O=C(CCNC(=O)c1ccco1)NCc1ccc(F)cc1,-15,-8,x,8,-6,x,x,x
CSCSC1=C(C#N)C(c2ccc(Cl)cc2)C(C(C)=O)=C(C)N1 (stereo unspecified),4,24,x,x,18,x,x,x
CCOc1ccc(C(C)(C)C)cc1S(=O)(=O)n1nc(C)cc1C,46*,54*,5,32,46*,41*,0,51*
COc1ccccc1C1CCN(c2ccc(CO)cc2[N+](=O)[O-])CC1,64*,64*,-10,-6,42*,61*,36*,73*
SMILES,tim10-1 inh,tim23-1 inh,SKKanGAS inh,PfHsp90 yeast 2,TIM10 inh,tim10-1 conf,TIM10 conf,tim23-1 confirm
O=C(NCc1cccnc1)/C(=C/c1ccc(-c2ccc(Cl)cc2)o1)S(=O)(=O)c1ccccc1,52*,59*,-2,22,53*,48*,49*,57*
N/C(=N\OC(=O)c1cccs1)C1(c2ccc(Cl)cc2Cl)CC1,50*,74*,-5,-23,66*,45*,76*,73*
CCC1(C)Cc2ccccc2-c2nc(NN)[nH]c(=O)c21 (stereo unspecified),32,42,7,-4,-15,x,x,x
O=C(Cc1n[nH]c(=O)c2ccccc12)Nc1cc(C(F)(F)F)ccc1-n1cncn1,1,17,x,5,-6,x,x,x
Cc1cccc(/C(N)=N/OC(=O)N2c3ccccc3Sc3ccccc32)c1,65*,60*,10,-24,83*,52*,-32,45*
COC(=O)c1ccccc1-c1ccc(C(c2c(C)[nH][nH]c2=O)c2c(C)[nH][nH]c2=O)o1,56*,54*,1,42,46*,36*,36*,48*
O=C(O)c1ccc(COc2ccccc2C=C2C(=O)c3ccccc3C2=O)cc1,40,28,1,-1,27,9,x,x
NNc1nc(-c2ccccc2)c2cc(Cl)ccc2n1,54*,63*,47,9,48*,32*,24,52*
CCC1CCCCN1CCCNC(=O)CN1C(=O)COc2ccccc21 (stereo unspecified),16,0,-2,-8,11,x,x,x
CCOC(=O)n1c(=O)n(Cc2cccc(C)c2)c2ccccc21,51*,59*,6,-39,35,41*,x,53*
CC(C)CC(NC(=O)c1cccs1)c1nnc(SCc2ccc(Cl)c(Cl)c2)n1C (stereo unspecified),36,23,9,-1,18,x,x,x
CCOc1ccccc1N1CCN(C(=O)Nc2ccc(Cl)c(Cl)c2)CC1,48*,58*,15,x,37,37*,x,50*
CCOC(=O)c1nnc(-c2cccs2)nc1Oc1ccccc1C(=O)OC,41*,51*,-1,9,49*,27,35*,50*
CC(C)c1c(C(=O)N/N=C/c2cccc3ccccc23)nnn1-c1nonc1N,3,48,35,1,6,x,x,x
O=C(NCCOC12CC3CC(CC(C3)C1)C2)c1cccc(Br)c1,42*,53*,1,-17,44*,33*,46*,46*
